# Laboratory results: publication PMC5540273 (PLoS ONE, 2017)
# Experiments:
# Settings in all cases: concentration: 1 μM,replicates: in singlicate; n = 1
# MTOR = test system: MTOR
# MUSK = test system: MUSK
# MYLK2 = test system: MYLK2
# MYLK4 = test system: MYLK4
# MYLK = test system: MYLK
# MYO3A = test system: MYO3A
# MYO3B = test system: MYO3B
# NDR1 = test system: T1, NDR1
# T1 construct: gene STK38
# NDR2 = test system: NDR2
# NEK10 = test system: NEK10
# 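Further: KINOMEscan kinase panel screen.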
SMILES,%Inh (MTOR) [%],%Inh (MUSK) [%],%Inh (MYLK2) [%],%Inh (MYLK4) [%],%Inh (MYLK) [%],%Inh (MYO3A) [%],%Inh (MYO3B) [%],%Inh (NDR1) [%],%Inh (NDR2) [%],%Inh (NEK10) [%]
Cc1ccc(C(=O)Nc2ccc(Oc3ccc4nc(NC(=O)C5CC5)cn4c3)c(F)c2)c(=O)n1-c1ccccc1,0,99.8,0,0,15,0,4,8,0,0
COc1cc2c(Nc3ccc(NC(=O)c4ccccc4)cc3)ncnc2cc1OCCCN1CCOCC1 [GSK301329],15,13,0,0,2,0,0,5,0,3
COc1cc2nccc(Nc3ccc(Oc4ccccc4)cc3)c2cc1OC.Cl [GI261656],10,0,0,0,7,6,0,0,29,18
O=C1NCCc2[nH]c(-c3ccncc3)cc21,0,34,20,5,33,7,–,20,0,14
OCCn1cc(-c2cnc3nnn(Cc4ccc5ncccc5c4)c3n2)cn1,52,0,0,0,3,0,0,7,4,0
Cc1ccn2nc(-c3ccc(F)cc3)c(-c3ccncc3)c2c1.Cl [GW457859],8,0,23,0,26,48,0,13,40,0
Cc1cccc2c(-c3ccncc3)c(-c3ccc(F)cc3)nn12.Cl [GW461487],0,7,2,0,14,8,0,25,0,14
COc1cccc(C2=C(Nc3cccc(Cl)c3)C(=O)NC2=O)c1 [SB-341556],8,9,0,23,0,0,0,0,0,73
